In the supplement of paper PMC8728848:
Only a selection was taken, and the strongest signals are over-represented in it overall.

Experiments:
Assay in all cases: glycan array binding signal (z-score within array); higher = stronger binding
Details in all cases: glycan notation: IUPAC condensed, linker removed
Glc(a1-6)Glc(a1-6)Glc = target: Glc(a1-6)Glc(a1-6)Glc
How it was run: (§1)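 The binding signal is a Z-score computed within each array. Data were drawn from 3228 arrays in the Consortium for Functional Glycomics database, restricted to those with a known protein sequence. Scores were averaged over arrays of the same protein sequence at different concentrations or buffers, and over linkers, and negative values can be taken as non-binding.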

[1] = target: GlcNAc(a1-4)Gal(b1-4)GalNAc
How it was run: as §1

[2] = target: GlcNAc(b1-2)[GlcNAc(b1-6)]Man(a1-6)[GlcNAc(b1-4)][GlcNAc(b1-2)Man(a1-3)]Man(b1-4)GlcNAc(b1-4)GlcNAc
How it was run: as §1

[3] = target: GlcNAc(b1-3)Gal(b1-4)GlcNAc(b1-3)Gal(b1-4)GlcNAc(b1-2)Man(a1-3)[GlcNAc(b1-3)Gal(b1-4)GlcNAc(b1-3)Gal(b1-4)GlcNAc(b1-2)Man(a1-6)]Man(b1-4)GlcNAc(b1-4)GlcNAc
How it was run: as §1

[4] = target: GlcNAc(b1-3)Gal(b1-4)GlcNAc(b1-3)Gal(b1-4)GlcNAc(b1-3)Gal(b1-4)GlcNAc(b1-2)[GlcNAc(b1-3)Gal(b1-4)GlcNAc(b1-3)Gal(b1-4)GlcNAc(b1-3)Gal(b1-4)GlcNAc(b1-6)]Man(a1-6)[GlcNAc(b1-3)Gal(b1-4)GlcNAc(b1-3)Gal(b1-4)GlcNAc(b1-3)Gal(b1-4)GlcNAc(b1-2)Man(a1-3)]Man(b1-4)GlcNAc(b1-4)[Fuc(a1-6)]GlcNAc
How it was run: as §1

[5] = target: GlcNAc(b1-4)[GlcNAc(b1-6)]GalNAc
How it was run: as §1

Kdn(a2-3)Gal(b1-3)GlcNAc = target: Kdn(a2-3)Gal(b1-3)GlcNAc
How it was run: as §1

[6] = target: Man(a1-2)Man(a1-3)[Man(a1-2)Man(a1-6)]Man(a1-6)[Man(a1-2)Man(a1-2)Man(a1-3)]Man
How it was run: as §1

[7] = target: Man(a1-2)Man(a1-6)[Man(a1-3)]Man(a1-6)[Man(a1-2)Man(a1-2)Man(a1-3)]Man
How it was run: as §1

[8] = target: Neu5Ac(a2-3)Gal(b1-4)GlcNAc(b1-3)Gal(b1-3)GlcNAc
How it was run: as §1

[9] = target: Neu5Ac(a2-3)Gal(b1-4)GlcNAc(b1-3)Gal(b1-4)GlcNAc
How it was run: as §1

[10] = target: Neu5Ac(a2-3)Gal(b1-4)GlcNAc(b1-3)Gal(b1-4)GlcNAc(b1-3)GalNAc
How it was run: as §1

Neu5Ac(a2-3)GalNAc = target: Neu5Ac(a2-3)GalNAc
How it was run: as §1

[11] = target: Neu5Ac(a2-3)[GalNAc(b1-4)]Gal(b1-4)GlcNAc(b1-3)GalNAc
How it was run: as §1

[12] = target: Neu5Ac(a2-3)[Neu5Ac(a2-6)]GalNAc
How it was run: as §1

Neu5Ac(a2-6)Gal(b1-4)Glc = target: Neu5Ac(a2-6)Gal(b1-4)Glc
How it was run: as §1

[13] = target: Neu5Ac(a2-6)Gal(b1-4)GlcNAc(b1-2)Man(a1-6)Man(b1-4)GlcNAc(b1-4)GlcNAc
How it was run: as §1

[14] = target: Neu5Ac(a2-6)Gal(b1-4)GlcNAc(b1-2)Man(a1-6)[Gal(b1-4)GlcNAc(b1-2)Man(a1-3)]Man(b1-4)GlcNAc(b1-4)GlcNAc
How it was run: as §1

[15] = target: Neu5Ac(a2-6)Gal(b1-4)GlcNAc(b1-3)Gal(b1-4)GlcNAc(b1-2)Man(a1-3)[Neu5Ac(a2-6)Gal(b1-4)GlcNAc(b1-3)Gal(b1-4)GlcNAc(b1-2)Man(a1-6)]GalNAc
How it was run: as §1

[16] = target: Neu5Ac(a2-6)Gal(b1-4)GlcNAc(b1-3)Gal(b1-4)GlcNAc(b1-3)Gal(b1-4)GlcNAc
How it was run: as §1

[17] = target: Neu5Ac(a2-6)Gal(b1-4)GlcNAc(b1-3)Gal(b1-4)GlcNAc(b1-3)Gal(b1-4)GlcNAc(b1-2)Man(a1-3)[Neu5Ac(a2-6)Gal(b1-4)GlcNAc(b1-3)Gal(b1-4)GlcNAc(b1-3)Gal(b1-4)GlcNAc(b1-2)Man(a1-6)]GalNAc
How it was run: as §1

[18] = target: Neu5Ac(a2-6)Gal(b1-4)GlcNAc(b1-3)Gal(b1-4)GlcNAc(b1-6)[Gal(b1-3)]GalNAc
How it was run: as §1

[19] = target: Neu5Ac(a2-8)Neu5Ac(a2-3)Gal(b1-3)GalNAc(b1-4)[Neu5Ac(a2-3)]Gal(b1-4)Glc
How it was run: as §1

[20] = target: Neu5Ac(a2-8)Neu5Ac(a2-8)Neu5Ac
How it was run: as §1

[21] = target: Neu5Ac(a2-8)Neu5Gc(a2-3)Gal(b1-4)GlcNAc
How it was run: as §1

[22] = target: Neu5Gc(a2-8)Neu5Gc(a2-3)Gal(b1-4)GlcNAc
How it was run: as §1

[23] = target: Neu5Gc(a2-8)Neu5Gc(a2-3)Gal(b1-4)GlcNAc(b1-3)Gal(b1-4)GlcNAc
How it was run: as §1

B1: PX14375A-pdi-503-28-503 (Parabacteroides distasonis) (protein)
chain: PLGSPEAGDISEERQAFLRLTAVYSVMKDFRYTWSMQCFGDVLSNDATYSGSSNDAQTFTLLENYQYQADHTEILNKYRYSYQCINKANLFIRDMEMADDALFSKYDKEQMIGEAKFIRAYTYFELVKTFGGVPCYTGVLDLDHERLGRASVEEIYSVIEQDLNDAVSVLPKKSEVANYESSYAGRITKGAAIAMQTRIYLYEKKYDEVKKAFEKFQNECGGEYSLVAPEDYTWQFSLDGEHCSSSILEVNMYNSSTQSSYNVNNGNRHVLMSMPRNMTIGFGCAQPTQALADAYDAEGDVIRKKTTLLSTEEAIEIETAAKGDVAPVTDDRTGWYNRKLYLAPGQREENRGNNQPTNLRLIRLAEVYLNYAEACYFSGDIANAQKYLNEVRSHVNLAPKNHTGSQLFEDIMNERHLEFGMEGFRFFDVVRVGWGEKVFNGTKKAEFGAKTPFSAGAEVLPIPQTEIDISDGLITN
glycan array binding signal (z-score) (Glc(a1-6)Glc(a1-6)Glc): -0.184
glycan array binding signal (z-score) [1]: 0.594
glycan array binding signal (z-score) [2]: -0.508
glycan array binding signal (z-score) [3]: 1.59
glycan array binding signal (z-score) [4]: 0.489
glycan array binding signal (z-score) [5]: 2.82
glycan array binding signal (z-score) (Kdn(a2-3)Gal(b1-3)GlcNAc): -0.519
glycan array binding signal (z-score) [6]: 1.42
glycan array binding signal (z-score) [7]: -0.437
glycan array binding signal (z-score) [8]: -0.225
glycan array binding signal (z-score) [9]: 0.104
glycan array binding signal (z-score) [10]: -0.442
glycan array binding signal (z-score) (Neu5Ac(a2-3)GalNAc): -0.004
glycan array binding signal (z-score) [11]: -1.13
glycan array binding signal (z-score) [12]: 0.006
glycan array binding signal (z-score) (Neu5Ac(a2-6)Gal(b1-4)Glc): -0.412
glycan array binding signal (z-score) [13]: -0.882
glycan array binding signal (z-score) [14]: -0.819
glycan array binding signal (z-score) [15]: 0.642
glycan array binding signal (z-score) [16]: 0.319
glycan array binding signal (z-score) [17]: 1.64
glycan array binding signal (z-score) [18]: -0.493
glycan array binding signal (z-score) [19]: -0.127
glycan array binding signal (z-score) [20]: -0.278
glycan array binding signal (z-score) [21]: 13.2
glycan array binding signal (z-score) [22]: -0.736
glycan array binding signal (z-score) [23]: -0.755
